TrxR1 substrate – is turned over as a substrate by rat TrxR1; O89049; hit rate 0.01% among 390,000; AID 588456; Potency, µM (series often up to 114 µM), for inactives: at the top dose activity change, negative = substrate turnover; purified TrxR1 substrate turnover, NADPH consumption readout; also: % is scaled to controls: 0 for no effect and ±100 for the full control effect; nearly all actives have a fitted effect of over 50% in size
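Rat TrxR1, dispensed at 90 nM, was prereduced with 400 uM NADPH (final) for 5 min at ~22 deg C, then incubated with compound 15 min before 400 uM selenite. A first-read NADPH fluorescence drop versus no-compound background flagged substrates.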
12-LOX inh – blocks human arachidonate 12S-lipoxygenase; AID 1671190; Potency, µM (doses to about 108 µM), for inactives: at the top dose activity change, negative = inhibition, usual class: inhibitors; purified 12hLO, xylenol orange hydroperoxide absorbance; P18054; hit rate 1.1% among 580,000; also: % is scaled to controls: 0 for no effect and ±100 for the full control effect
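Hydroperoxide product was detected by ferrous iron/xylenol orange as the 573 to 405 nm absorbance ratio. Arachidonic acid at 40 uM (final) was turned over for 30 min at room temperature by 150 nM human 12hLO, pH 7.0 Hepes buffer, after 15 min compound preincubation.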
Anesthetic bind – binds horse apoferritin like a general anesthetic; P02791; apoferritin/1-aminoanthracene competitive binding, fluorescence; Potency, µM (series often up to 77.5 µM), for the others: at the highest dose activity change, negative = displacement, actives largely listed as inhibitors; hit rate 0.074% among 350,000; also: % is scaled to controls: 0 for no effect and ±100 for the full control effect; nearly all actives have a fitted effect of over 20% in size
Target sequence (P02791 2-175 limits assumed): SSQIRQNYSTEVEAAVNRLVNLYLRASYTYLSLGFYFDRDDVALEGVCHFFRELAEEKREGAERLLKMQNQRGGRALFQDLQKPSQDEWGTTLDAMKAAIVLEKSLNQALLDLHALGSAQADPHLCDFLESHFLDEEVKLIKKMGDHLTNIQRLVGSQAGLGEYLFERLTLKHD
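Horse-spleen apoferritin (10 uM) in 50% saturated 1-aminoanthracene in PBS was incubated 10 min at room temperature with compound. Fluorescence (ex 380, em 535 nm) was normalized to free and bound 1-AMA, with concentration-response fitted by a four-parameter Hill equation.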
GRP78 ERSR act – inducers of ER stress response in human glioma cells | U87-MG GRP78 promoter luciferase reporter, 16 h | Potency, µM, for inactives: at the highest dose activation, hits mostly activators | hit rate 0.02% among 420,000 | AID 602332; also: series mostly up to about 76 µM; % of control where 0% means no effect; nearly all actives have a fitted effect of over 35% in size
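Stably transfected U87-MG human glioma cells carrying a GRP78-based luminescent sensor were seeded at 1000 cells/well, pin-dosed with compounds and incubated 16 h. Luciferase reagent was then added, and end-point luminescence was read after 10 min at room temperature.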
TrxR1 inh – blocks rat thioredoxin reductase 1 | O89049 | recombinant rTrxR1, NADPH fluorescence consumption, selenite substrate | Potency, µM (titrated, usually from 114 µM), for inactives: at the highest dose activity change, negative = inhibition, most hits filed as inhibitors | hit rate 1% among 390,000 | AID 588453; also: % is scaled to controls: 0 for no effect and ±100 for the full control effect; nearly all actives have a fitted effect of over 65% in size
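Rat TrxR1 (90 nM in the dispensed reagent) was pre-reduced with 400 uM NADPH for 5 min at room temperature, then incubated with compound for 15 min. After 400 uM selenite was added, NADPH fluorescence (Ex 340/Em 450 nm) was followed for 8 min.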
mIDH1 inhibitor – human IDH1 R132H inhibition. O75874. IDH1-R132H enzyme, NADPH consumption, diaphorase/resazurin fluorescence. Potency, µM (doses to about 76.6 µM), for inactives: at the top dose activity change, negative = inhibition, most hits filed as inhibitors. hit rate 0.093% among 390,000. AID 602179; also: % is scaled to controls: 0 for no effect and ±100 for the full control effect; nearly all actives have a fitted effect of over 65% in size
Target sequence (O75874 whole entry R132H, stated change not applied): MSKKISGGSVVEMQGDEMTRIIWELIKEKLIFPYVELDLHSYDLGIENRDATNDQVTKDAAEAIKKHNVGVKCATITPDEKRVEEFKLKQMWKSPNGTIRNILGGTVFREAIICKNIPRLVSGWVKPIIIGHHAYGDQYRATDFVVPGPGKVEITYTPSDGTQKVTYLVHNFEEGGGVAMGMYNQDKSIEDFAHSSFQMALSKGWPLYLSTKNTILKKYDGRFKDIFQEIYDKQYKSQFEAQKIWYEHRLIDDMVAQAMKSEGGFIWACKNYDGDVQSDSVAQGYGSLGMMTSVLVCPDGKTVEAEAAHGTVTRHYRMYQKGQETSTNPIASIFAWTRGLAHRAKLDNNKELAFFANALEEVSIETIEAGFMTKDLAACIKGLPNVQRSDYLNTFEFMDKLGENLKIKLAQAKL
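IDH1-R132H (0.5 ug/mL dispensed) in pH 7.5 Tris buffer was preincubated 30 min with compound, then given a substrate mix of 0.016 mM NADPH and 2 mM alpha-KG for 80 min at room temperature; remaining NADPH was read by diaphorase/resazurin fluorescence.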
An asterisk follows results filed as active; ? = inconclusive; · = not tested or not shown; ! = not confirmed by another sample; [ ] = dose if it differs, or a comment. Compounds with a hit are over-represented: about 1.7% of the library has one in this group of screens. Calls follow the shape of the dose curve; as a rule, active = well fitted curve in the direction sought with a large enough effect; inconclusive = small, poorly fitted or top-dose-only effect, or another doubt; inactive = no such curve, though single readings can be large; an effect the other way counts as inactive or inconclusive. Potency is read from the fitted curve at half-maximal effect.

SMILES	TrxR1 substrate	12-LOX inh	Anesthetic bind	GRP78 ERSR act	TrxR1 inh	mIDH1 inhibitor
Cc1csc(SC(C(=O)NC2CC2)c2ccc(F)cc2)n1 (centres undefined)	·	1%	·	·	·	·
S=c1[nH]c2cc(Cl)ccc2s1	8%	45µM*!	-14%	-5%	-7%	5%
Cc1ccc(OC2(C(=O)NC(C)c3cn4ncsc4n3)CCNCC2)cc1 (centres undefined)	·	14µM*	·	·	·	·
NC(=S)Nc1nc2ccccc2s1	0%[57.1 µM]	6.3µM*	?	4%	16%[57.1 µM]	2%
COC(=O)[C@]12C[C@H](CC(=O)NCCCN3CCCC3=O)C(=O)N(Cc3ccco3)C1=C[C@H](C(C)C)O[C@@H]2C1CC1	·	32%	·	·	·	·
N#Cc1ccccc1-c1ccc(COC(=O)C2CCCO2)cc1 (centres undefined)	·	-69%	·	·	·	·
CCc1c(C(=O)Nc2ccc(C)cc2)cnn1-c1ccc(OC)nn1	·	19%	·	·	·	·
O=S(=O)(c1ccc(F)cc1)N1N=C(c2ccccc2)CC1c1ccc2nccnc2c1 (centres undefined)	·	-6%	·	·	·	·
O=C(NC(=S)Nc1ccc(S(=O)(=O)Nc2nccs2)cc1)c1ccc(F)c(F)c1	-5%	10µM*	-4%	-3%	?	-5%
CC1(C)CC(=O)C=C(c2ccc(COC(=O)c3ccc(Br)cc3)cc2)C1=O	·	-3%	·	·	·	·
Oc1ccc(NCc2ccccc2OCc2ccc(Cl)cc2)cc1	-18%	124%	?	?	79µM*	7%
COc1ccc(CCNC(=S)NC(=O)c2cccc([N+](=O)[O-])c2)cc1OC	-13%	35µM*	?	-5%	-16%	10%
Cc1cc(=O)oc2c3c(ccc12)OCN(Cc1ccc(Cl)cc1)C3	916%	1%	545%	-1%	20µM*	-13%
O=S1(=O)C=C(Sc2nc3ccccc3s2)c2ccccc21	0%[57.1 µM]	·	-17%	-14%	2.5µM*	11%
Clc1ccccc1Cn1c(/C=C/c2ccco2)nc2ccccc21	-1%	?	-6%	-3%	50µM*	3%
O=C(NC1CC1)[C@@H]1C[C@H](Oc2cccnc2)CN1C(=O)CCCc1c[nH]c2ccccc12	·	22%	·	·	·	·
Cc1nn(-c2ccccc2)c(Cl)c1/C=C1\SC(=S)NC1=O	-5%	25µM*	?	4%	?	-6%
O=C(N/N=C/C=C/c1ccccc1)C(O)c1ccccc1 (centres undefined)	-8%	-9%	·	1%	10%	5%
CCCn1nc(C(=O)Oc2ccc(C(=O)CC)cc2)c2ccccc2c1=O	·	-11%	·	·	·	·
O=C(Cc1n[nH]c(=O)c2ccccc12)NCC(=O)N1CCN(c2ccccc2)CC1	·	11µM*	·	·	·	·
O=C(Nc1cccc2ccccc12)c1ccc2sc([C@@H]3O[C@H](CO)[C@H](O)[C@H](O)[C@H]3O)nc2c1	·	-8%	·	3%	·	·
COC(=O)C1=C(C)NC(=S)NC1c1ccc(-c2cc(Cl)ccc2Cl)o1 (centres undefined)	3%	18µM*	-12%	-1%	32µM*	2%
COc1ccc(C(=O)N[C@@H]2CN(c3ccccn3)C[C@H]2CN(C)C)c(OC)c1	·	13%	·	·	·	·
O=C(Nc1ccc(N2CCOCC2)nc1)c1ccc(Cl)cc1	-1%	0%	8%	1%	8%	5%
Cc1cc2cc(NS(=O)(=O)c3ccc(C)c(C)c3)ccc2[nH]1	·	35µM*	·	·	·	·
SMILES	TrxR1 substrate	12-LOX inh	Anesthetic bind	GRP78 ERSR act	TrxR1 inh	mIDH1 inhibitor
O=C(O)Cn1ccc2cc(OCC3CCN(C(=O)COc4ccccc4)CC3)cnc21	·	9%[176 µM]	·	·	·	·
O=C(NC1CCN(c2ccccc2S(=O)(=O)C(F)(F)F)CC1)C1CC1	·	54%	·	·	·	·
COc1ccc(CNC(=O)N2CCC(CCOc3ccccc3OC)C2)cc1 (centres undefined)	·	0%	·	·	·	·
Cc1ccc(-c2nc3cnccn3c2Nc2c(C)cccc2C)o1	11%	?	335%	-4%	14µM*	2%
COc1ccc(C(=O)NNC(=O)C(=O)/C=C(\O)c2ccc(C)cc2)cc1	-2%	35µM*	2%	-2%	-5%	-2%
CC1CCN(c2ccccc2NC(=S)NC(=O)c2cccs2)CC1	7%	32µM*	?	-4%	8%	2%
CCN(CC)CCN(C(=O)CCOc1ccccc1)c1nc2c(F)cc(F)cc2s1	2%	?	-5%	-5%	11µM*	4%
